# ELG1 genotox = qHTS screen for small molecules that induce genotoxicity in human embryonic kidney (HEK293T) cells expressing luciferase-tagged ELG1; HEK293T ELG1-luciferase reporter, luminescence, 16 h; Potency, µM (highest dose often 46 µM), inactives show at the top dose activity change, positive = activation, hits mostly activators; 330,000 compounds, 1.3% hits; AID 504466, 2011; note: % of control where 0% means no effect; nearly all actives have a fitted effect of over 60% in size
#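 After overnight (16 hr) compound treatment at 37 °C, ELG1-luciferase HEK293T cells were lysed with ONE-Glo; luminescence quantified 30 min later at room temperature.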
# Rab9 promoter act = qHTS Assay for Rab9 Promoter Activators. Huh7 Rab9 promoter-luciferase reporter, luminescence, 24 h. Potency, µM (highest dose often 9.22 µM), for the others: top-dose activation, negative = inhibition, hits mostly activators. 320,000 compounds, 2.8% hits. AID 485297, 2010; note: % of control where 0% means no effect; nearly all actives have a fitted effect of over 60% in size
#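 Luciferase signal after 10 min detection reagent at ambient indicates Rab9 promoter upregulation; stably transfected Huh7 cells were treated 24 h with compound in DMSO at 37 °C, 5% CO2.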
# ELG1 repair inh = qHTS screen for small molecules that inhibit ELG1-dependent DNA repair in human embryonic kidney (HEK293T) cells expressing luciferase-tagged ELG1; HEK293T ELG1-luciferase reporter, luminescence, 16 h; DNA damage induced by 5-fluorouridine; Potency, µM (highest dose often 46.1 µM), without a hit: at the highest dose activity change, negative = inhibition, actives largely listed as inhibitors; 330,000 compounds, 2.3% hits; note: % is set by controls: 0 for no effect and ±100 for the full control effect; nearly all actives have a fitted effect of over 55% in size
#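 Cells (2,000 per well) received 5-fluorouridine plus test compound or DMSO and were incubated 16 hr at 37 °C, 5% CO2. Luciferase activity was read by luminescence 30 min after ONE-Glo addition; signal suppression marked inhibition of damage-induced ELG1 function.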
# SMN2 splice up = qHTS Assay for Enhancers of SMN2 Splice Variant Expression. HEK293 SMN2-luciferase splicing reporter, luminescence, 30-36 h. Potency, µM (titrated, usually from 46.1 µM), for inactives: at the top dose activity change, positive = activation, usual class: activators. 210,000 compounds, 2.8% hits; note: % of control where 0% means no effect; nearly all actives have a fitted effect of over 55% in size
#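 HEK293 cells carry an SMN2 minigene-luciferase reporter in which exon 7 inclusion puts luciferase in frame. Cells were seeded at 2000 cells/well, attached for 10-12 hours, then exposed to compounds for 30-36 hours at 37C before ONE-Glo luminescence.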
# NPC1 prom act = qHTS Assay for NPC1 Promoter Activators | AID 485313, 2010 | Huh7 NPC1 promoter luciferase reporter, 24 h | Potency, µM (top dose mostly 9.22 µM), inactives show at the top dose activation, usual class: activators | 320,000 compounds, 2.4% hits; note: % of control where 0% means no effect; nearly all actives have a fitted effect of over 60% in size
#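 Compounds in DMSO were transferred onto Huh7 NPC1-luciferase reporter cells pre-incubated 2 h; after 24 h at 37 °C, Amplite reagent was dispensed and luminescence recorded 10 min later.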
# FLuc modulator = qHTS profiling assay for firefly luciferase inhibitor/activator using purifed enzyme and Km concentrations of substrates (counterscreen for miR-21 project). Luciferin 4-monooxygenase (Photinus pyralis), P08659. purified FLuc, Km substrates, luminescence inhibition. Potency, µM (series often up to 57.5 µM), for the others: top-dose activity change, negative = inhibition, actives largely listed as inhibitors. 360,000 compounds, 6.9% hits;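 note: plate controls were vehicle for no effect and reference inhibitor for full effect; nearly all actives have a fitted effect of over 55% in size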
# Target sequence (P08659 whole entry, looked up): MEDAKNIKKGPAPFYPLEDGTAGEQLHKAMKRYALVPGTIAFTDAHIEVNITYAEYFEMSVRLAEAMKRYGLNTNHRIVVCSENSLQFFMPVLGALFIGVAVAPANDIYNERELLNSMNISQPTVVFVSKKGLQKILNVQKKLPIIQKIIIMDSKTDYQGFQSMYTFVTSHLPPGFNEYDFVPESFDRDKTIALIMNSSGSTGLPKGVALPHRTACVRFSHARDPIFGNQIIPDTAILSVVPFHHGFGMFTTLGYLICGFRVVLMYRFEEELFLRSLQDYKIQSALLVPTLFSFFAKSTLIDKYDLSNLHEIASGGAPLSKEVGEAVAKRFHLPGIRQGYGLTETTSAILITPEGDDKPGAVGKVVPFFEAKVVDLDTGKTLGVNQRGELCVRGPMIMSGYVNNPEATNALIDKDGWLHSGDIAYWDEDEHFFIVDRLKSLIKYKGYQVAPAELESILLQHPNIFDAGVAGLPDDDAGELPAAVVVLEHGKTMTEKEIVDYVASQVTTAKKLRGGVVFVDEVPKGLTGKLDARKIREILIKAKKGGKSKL
#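 Biochemical qHTS of compounds, final roughly 60 µM downward over six points, against 10 nM purified firefly luciferase using Km concentrations of substrates (10 uM D-luciferin, 10 uM ATP) in Tris acetate pH 7.5 buffer; luminescence output.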
# * = called active by the depositor; ? = inconclusive; . = no result given; [ ] = another dose, or the depositor's remark. Only some compounds are listed: those with a hit (about 9.3% of all), similar ones and a draw of the others. Calls come from the whole dose curve; as a rule, active = well fitted curve in the direction sought with a large enough effect; inconclusive = small, poorly fitted or top-dose-only effect, or another doubt; inactive = no such curve, though single readings can be large; an effect the other way counts as inactive or inconclusive. Potency is the fitted concentration of half-maximal effect.
SMILES,ELG1 genotox,Rab9 promoter act,ELG1 repair inh,SMN2 splice up,NPC1 prom act,FLuc modulator
CCOC(=O)c1sc2nc(-c3ccccc3)ccc2c1N,0.517µM*,0.282µM*,?,0.794µM*,0.355µM*,0.19µM*
CCc1ccc(-n2c(N3CCN(c4ccc(F)cc4)CC3)nc3ccccc3c2=O)cc1,.,.,.,-27.6%,.,0.7%
CSc1n[nH]c(-c2ccc(C(F)(F)F)cc2)n1,?,?,?,.,?,16.9µM*
Cc1cc(C)cc(NS(=O)(=O)c2ccc3[nH]cc(C(=O)NCc4ccco4)c(=O)c3c2)c1,-33.9%,-5.4%,10.3µM*,-58.0%,1.6%,3.5%
COC(=O)c1ccc2c(=O)n(CCCCCC(=O)N3CCN(c4ccc(Cl)cc4)CC3)c(=O)[nH]c2c1,.,.,.,.,.,6.3%
Cc1cc(C)cc(S(=O)(=O)Nc2cccc(-c3ccc(N4CCOCC4)nn3)c2)c1,.,.,.,.,.,12µM*
COc1ccccc1CNC(=O)c1cc2sccc2n1Cc1ccc(Cl)cc1,.,.,.,-3.8%,.,3.3%
CN(C)c1ccc(/C=C(\C#N)C(=O)OCC(=O)N(C)C2CCS(=O)(=O)C2)cc1 (configuration not stated),?,-1.5%,0.0%,.,-0.6%,23.9µM*
CCOc1ccc(C(=O)c2cn(CC(=O)Nc3ccc(C)c(C)c3)c3ccc(OCC)cc3c2=O)cc1,.,.,.,3.7%,.,-0.7%
CN1CCC(=NOc2ccc([N+](=O)[O-])cc2)CC1,?,1.58µM*,?,.,1.78µM*,?
COCCn1c(C)cc(O)c(C(c2ccc(F)cc2)N2CCC(C)CC2)c1=O (configuration not stated),.,.,.,.,.,-6.9%
Cc1ccc2oc(-c3ccc(NC(=O)CCC(=O)O)cc3)nc2c1,.,.,.,11.2µM*,.,2.39µM*
O=C1/C(=C\c2ccncc2)CCc2ccccc21,-12.5%,-10.5%,?,.,-0.2%,9.53µM*
CCC(=O)Oc1ccc(NC(=O)c2ccco2)cc1,9.2%,5.3%,28.3%,9.4%,1.6%,12µM*
CC(=O)c1cccc(NC(=O)c2oc(C)nc2C)c1,2.4%,26.7%,13.4%,.,-4.6%,-1.0%
C=C(C)C1Cc2cc3ccc(=O)oc3cc2O1 (configuration not stated),?,?,?,-11.4%[1.84 µM],13.8%,13.5µM*
Fc1ccc(CN(C2=NCCN2)c2c(Cl)cccc2Cl)cc1,.,-15.3%[46.1 µM],.,-17.1%,0.0%[46.1 µM],.
Cc1ccc(NC(=O)c2ccc(OCC3CCCO3)cc2)c(C)c1 (configuration not stated),13.6%,?,?,?,20.8%,?
Cc1ccccc1NC(=O)Cn1nc(C(=O)O)c2ccccc2c1=O,0.8%,-2.1%,2.3%,.,-3.7%,-0.9%
O=C(O)c1cc2cc(Oc3ccccc3)ccc2[nH]1,1.7%,3.6%,-4.5%,.,-0.8%,?
Cc1ccccc1-n1ncc2c1CC(C)(C)CC2NC(=O)CCN1Cc2ccccc2C1=O (configuration not stated),-4.7%,-1.3%,-6.8%,.,-1.4%,5.4%
O=C(N/N=C\c1ccc(Cl)s1)c1cccs1,-1.8%,?,?,2.4%,24.6%,16.9µM*
CSc1ccc(Cl)c(C(=O)Nc2ccc(C)cn2)c1,-0.4%,22.4%,12.4%,-0.1%,-10.4%,-16.2%
O=C(Nc1nnc(C2CC2)s1)c1ccco1,?,3.16µM*,?,29.7%,?,?
Cc1nc2ccc(C(=O)N/N=C/c3cc([N+](=O)[O-])ccc3O)cc2[nH]1,3.3%,1.5%,-6.1%,8.1%,0.2%,-11.0%
SMILES,ELG1 genotox,Rab9 promoter act,ELG1 repair inh,SMN2 splice up,NPC1 prom act,FLuc modulator
COc1ccc(OC)c(Nc2nc(-c3sc(C)nc3C)cs2)c1,-2.4%,1.1%,?,-17.3%,-0.1%,?
O=C(OCc1nc2ccccc2s1)c1ccc([N+](=O)[O-])o1,-5.4%,-1.6%,?,.,-6.0%,-10.4%
COc1ccc(-c2cc(C(=O)Nc3ccc(S(=O)(=O)Nc4onc(C)c4C)cc3)c3ccccc3n2)cc1OC,1.6%,8.9%,?,.,8.2%,13.5µM*
CCNC(=S)NNc1nnc(-c2ccccc2)c(-c2ccccc2)n1,-3.0%,-0.2%,?,.,-0.2%,1.9%
COc1ccccc1-c1cc(C(=O)N/N=C/C=C/c2ccccc2[N+](=O)[O-])c2ccccc2n1,-10.3%,-2.6%,16.4µM*,-18.3%,-0.1%,-0.1%
COc1ccccc1CNC(=O)CN1c2cccc3cccc(c23)S1(=O)=O,-0.7%,-6.5%,-8.6%,.,1.4%,23.9µM*
CCOc1ccc2cc(C#N)c(SCC(=O)N3CCC(C)CC3)nc2c1,0.6%,-3.9%,?,3.6%,-0.6%,0.2%
O=C1c2ccccc2C(=O)N1CSc1nnc(Nc2ccccc2F)s1,14.0%,8.6%,?,6.31µM*,3.6%,1.5%
CCOc1ccc2nc(NC(=O)/C=C/c3ccc4c(c3)OCO4)sc2c1,15.3%,-0.7%,27.7%,-20.8%,-2.6%,-1.6%
O=C(/C=C/c1cn(-c2ccccc2)nc1-c1cccnc1)N1CCCCC1,-3.6%,10.1%,-27.9%,3.2%,-0.3%,15.1µM*
Cc1nc2oc3ccc(F)cc3c(=O)c2cc1C(=O)NC(C)(C)C,?,15.0%,?,?,0.7%,?
O=C(COC(=O)/C=C/c1ccccc1[N+](=O)[O-])Nc1ccc(OCc2ccccc2)cc1,?,?,?,12.6µM*,?,1.1%
CC1=NC(=O)C(N=Nc2ccccc2)N1c1ccccc1 (configuration not stated),?,3.55µM*,?,15.8µM*,11.9%,?
CCN(c1ccccc1)c1nnc(NC(=O)Nc2ccc(C)cc2)s1,.,.,.,.,.,1.0%
Fc1ccccc1COc1ccc(C(=S)N2CCCC2)cc1,?,?,?,.,?,16.9µM*
CC(C)=C(NC(=O)c1ccccc1)C(=O)N/N=C/c1ccc(O)cc1,9.9%,1.4%,?,18.6%,-0.5%,16.9µM*

# Screens deposited in PubChem BioAssay by National Center for Advancing Translational Sciences (NCATS).
